Screening results as filed in PubChem BioAssay.
SmPrx2 inh: blocks S. mansoni peroxiredoxin 2 enzymatic activity | actives 0.07% (n = 65,000) | Potency, µM | S. mansoni Prx2 activity coupled to TGR/GSH (TGR is thioredoxin glutathione reductase), NADPH fluorescence loss, qHTS | AID 448
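Purified S. mansoni TGR and Prx2 in pH 7.4 phosphate buffer with EDTA and Tween-20 were preincubated with compounds for 15 min. Further NADPH/GSH was added, then a 2.5 mM H2O2 aliquot initiated turnover, followed kinetically by NADPH fluorescence.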
AmpC inh det: blocks E. coli AmpC beta-lactamase in presence of detergent | Potency, µM (top dose mostly 28.7 µM) | actives 0.09% (n = 71,000) | P00811 | purified AmpC, nitrocefin hydrolysis with detergent; active = well fitted curve in the direction sought with a large enough effect; inconclusive = small, poorly fitted or top-dose-only effect
Target sequence (P00811 whole entry, looked up): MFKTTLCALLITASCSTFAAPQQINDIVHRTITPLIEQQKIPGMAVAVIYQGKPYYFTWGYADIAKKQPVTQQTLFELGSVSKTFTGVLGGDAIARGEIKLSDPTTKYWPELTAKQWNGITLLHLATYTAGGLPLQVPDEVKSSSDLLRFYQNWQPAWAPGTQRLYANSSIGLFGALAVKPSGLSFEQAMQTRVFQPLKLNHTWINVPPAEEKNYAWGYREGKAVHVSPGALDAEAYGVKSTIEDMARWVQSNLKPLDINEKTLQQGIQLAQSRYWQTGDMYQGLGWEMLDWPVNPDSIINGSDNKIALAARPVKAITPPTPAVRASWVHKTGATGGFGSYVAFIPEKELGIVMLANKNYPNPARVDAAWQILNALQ
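E. coli AmpC (5.3 nM) in 20 mM phosphate pH 7.0 with 0.01% Triton X-100, preincubated 15 min RT with compound; nitrocefin (2 uL of 800 uM stock) hydrolysis followed by 480 nm absorbance every 20 s over 4 min.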
Anthrax LT inh: blocks cellular internalization of anthrax lethal toxin; Cells, anthrax lethal toxin internalization, FRET ratio (460/530); Potency, µM (series often up to 40 µM), hits mostly inhibitors; actives 0.67% (n = 70,000); AID 912; also: nearly all actives have a fitted effect of over 50% in size
AmpC nodet inh: blocks E. coli AmpC beta-lactamase in absence of detergent; P00811; AmpC nitrocefin hydrolysis, absorbance 480 nm, no detergent; Potency, µM (top dose mostly 28.7 µM); actives 1.8% (n = 71,000); AID 585
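AmpC, 20 mM phosphate pH 7.0; 15 min cpd preinc, RT; start with nitrocefin (800 uM stock); A480 kinetic read, 20 s intervals, 4 min. No-enzyme wells = negative control.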
Numbers stand for hits; - = inactive; ? = inconclusive; . = no result shown; ! = not confirmed by another sample; [ ] = another dose, or the depositor's remark. Most compounds without a hit are left out; they make up all but 2.4% or so of the library. Unless noted, calls follow the shape of the full dose curve.

SMILES	SmPrx2 inh	AmpC inh det	Anthrax LT inh	AmpC nodet inh
CO[C@@H]1CC[C@@]2(C)[C@@H](CC[C@@]3(C)[C@H]2CC=C2[C@H]4CC(C)(C)[C@H](O)[C@@H](OC(C)=O)[C@]4(CO)[C@H](O)C[C@]23C)[C@@]1(C)CO (tested in a mixture with another compound)	-	-	-[3.58 µM]	-
O=C(Cn1ncc2c(=O)oc3ccccc3c21)NCCC1=CCCCC1	-	-	-	-
O=c1cc(-c2ccc(O)cc2)oc2cc(O)cc(O)c12	-	-	-	4µM!
O=C1NC(=O)[C@]2(Cc3ccccc3N3CCN(c4ccccc4)CC32)C(=O)N1Cc1ccccc1 (stereo partly drawn)	-	-	.	10µM[single pt active]
CNCCCCCCCCSc1nc(C(C)C)ccc1C(=O)c1cccs1	-	-	?	-
Clc1ccc(OCc2nn3c(C4CCCCC4)nnc3s2)c(Cl)c1	-	-	-	-
C[C@@H](C[N+](C)(C)C)OC(N)=O	-	-	-[3.58 µM]	-
CCN(CC)CCCNC(=O)c1cc2c(=O)n(C)c3ccccc3c2n1C	.	-	10µM	?
N=C(N)c1ccc(N2CCN(C3CCN(CC(=O)O)CC3)CC2)cc1	.	.	-	.
C[C@H](N[C@@H](C)CCc1ccccc1)[C@H](O)c1ccc(O)cc1	-	-	-	-
CN1CCN(c2ccnc(-c3ccc(N(C)C)cc3)n2)CC1	-	-	-	-
COc1cccc(Cn2c(=O)c(C)nc3cnc(N(C)C)nc32)c1	-	-	-	-
COc1ccc2[nH]cc(CCNc3ncnc4ccc(-c5cccnc5)cc34)c2c1	-	-	-	-
O=C(CSc1nc(-c2ccccc2)cs1)Nc1nccs1	-	-	-	10µM
COc1ccc2c3c([nH]c2c1)C(C)=NCC3	-	-	?	-
COc1cccc(Cn2c(=O)c(CCc3ccccc3)nc3cnc(OC)nc32)c1	-	-	-	-
O=C(Nc1nc(-c2ccc3c(c2)OCO3)cs1)C1COc2ccccc2O1 (stereo not drawn)	-	-	?	10µM
COC(=O)C(CC(=O)c1ccc(Br)cc1)n1ccnc1 (stereo not drawn)	-	-	13µM	-
Cc1cccc(CCNC(=O)CN(C)S(=O)(=O)c2ccc3c(c2)c(=O)n(C)c(=O)n3C)c1	-	-	-	3.98µM[single pt active]
C[C@H]1[C@H](C)CC[C@@]2(C(=O)O)CC[C@]3(C)C(=CC[C@@H]4[C@@]5(C)CC[C@H](O)C(C)(C)[C@@H]5CC[C@@]43C)[C@@H]12	-	-	7.9µM	-
Cc1oc(-c2cccc(Cl)c2)nc1CN1CCC(C(=O)NCc2ccco2)CC1	-	-	?	-
CCOCCCNC(=O)Cn1ncc2c(=O)oc3ccccc3c21	-	-	-	3.98µM[single pt active]
O=C(CCCCn1c(=O)[nH]c2ccccc2c1=O)N1CCN(c2ncccn2)CC1	-	-	-	4µM[single pt active]
Cn1c(C(=O)NCc2cccs2)cc2c(=O)n(C)c3ccccc3c21	-	-	-	3.98µM[single pt active]
CCc1cccc2nc3c(c([Si](C)(C)C)c12)Cn1c-3cccc1=O	-	-	?	-
SMILES	SmPrx2 inh	AmpC inh det	Anthrax LT inh	AmpC nodet inh
COc1ccc(-n2c(Cc3cc(=O)[nH]c(=O)[nH]3)nnc2SCC(=O)N2CCCC2)cc1	-	-	-	3.98µM[single pt active]
COc1ccc2[nH]cc(CCNc3ccnc(-c4ccc(N(C)C)cc4)n3)c2c1	-	-	7.94µM	-
O=C(NCCc1ccccc1)c1noc2c1CCc1ccccc1-2	-	-	-	-
CC(C)OCCCNC(=O)Cn1ncc2c(=O)oc3ccccc3c21	-	-	-	-
O=C(Nc1nc(-c2ccccn2)cs1)C1COc2ccccc2O1 (stereo not drawn)	-	-	?	-
Cc1noc(/C=C/N(C)C)c1S(=O)(=O)N1CCc2ccccc21	-	-	?	3.98µM[single pt active]
O=C(CCCn1c(=O)[nH]c2ccccc2c1=O)N1CCN(c2ccccn2)CC1	-	-	-	3.2µM[single pt active]
C[C@@]12CC[C@H]3[C@@H](CC=C4C[C@H](OS(=O)(=O)O)CC[C@]43C)[C@H]1CCC2=O	-	-	?	-
CC(C)C(NS(=O)(=O)c1ccc2c(c1)oc(=O)n2C)C(=O)N1CCN(C2CCCCC2)CC1 (stereo not drawn)	-	-	-	-
COc1ccccc1-c1nnc(NC(=O)c2ccc(S(=O)(=O)N(C)Cc3ccccc3)cc2)o1	-	-	-	-
COc1ccc(N(C)C(=O)c2ccc3snnc3c2)cc1	-	-	-	4µM[single pt active]
CC(=O)[C@]1(O)CC[C@@H]2[C@H]3C[C@@H](C)C4=CC(=O)CC[C@@]4(C)[C@H]3[C@@H](O)C[C@]21C	.	-[5.75 µM]	-[8 µM]	-[5.75 µM]
COc1ccc(C)cc1NC(=O)c1nnn(Cc2cccc(F)c2)c1N	.	-	-	3.2µM[single pt active]
COc1ccccc1Oc1ccc2c(c1)C(=O)N(c1ccc(O)cc1)C2=O	-	-	-	13µM[single pt active]
C[C@H](CC(C#N)(c1ccccc1)c1ccccc1)N1CCCCC1	-	-[5.75 µM]	-[8 µM]	-[5.75 µM]
CC[C@H]1[C@@H]2C[C@@H]3[C@@H]4N(C)c5ccccc5[C@@]45C[C@@H]([C@H]2[C@@H]5O)N3[C@@H]1O	-	-	?	-
CCCC/C=C/C(NC(=O)c1ccccc1)c1ccccc1 (stereo not drawn)	-	-	?	-
CCCN1CCN(C(=O)C2CCN(S(=O)(=O)c3ccc4c(c3)oc(=O)n4C)CC2)CC1	-	-	?	3.98µM[single pt active]
COc1ccc2[nH]cc(CCNc3ncncc3-c3cccnc3)c2c1	-	-	-	-
CN(C)c1ccc2c(c1)OC(N)=C(C#N)C2c1cccc(F)c1 (stereo not drawn)	.	-	6.3µM	-
O=Nc1ccc(Nc2ccccc2)cc1	.	-	?	-
O=c1[nH]c2ccccc2n1CCCSCCCn1c(=O)[nH]c2ccccc21	-	-	?	-
CCCCC(=O)NCCc1c(Cc2ccccc2)[nH]c2ccccc12	-	-	?	-
CN=C(NC#N)NCCSC[C@H]1N=CN=C1C	-	-	-[3.58 µM]	-
COc1ccc2c(c[n+](C)c3c4cc5c(cc4ccc23)OCO5)c1OC	-	-	25µM	-
SMILES	SmPrx2 inh	AmpC inh det	Anthrax LT inh	AmpC nodet inh
COC(=O)N1CCC2(CCN(Cc3ccccc3OC)CC2)CC1	-	-	-	-
CCN1CCN(CCNC(=O)C2CCN(Cc3nc(-c4ccc(Cl)cc4)oc3C)CC2)CC1	-	-	?	3.98µM[single pt active]
O=c1cc(-c2ccccc2)oc2cc(O)cc(O)c12	-	-	-[3.58 µM]	-
Cc1ccc(S(=O)ON2CCC(C(=O)O)(c3ccccc3)CC2)cc1 (stereo not drawn)	-	-[5.75 µM]	-[8 µM]	-[5.75 µM]
O=C(Cn1cc(C(=O)c2cccs2)c2ccccc21)NCc1ccc2c(c1)OCO2	-	-	?	2µM[single pt active]
COc1cccc(Cn2nnc(C(=O)NCc3ccc(F)cc3)c2N)c1	-	-	-	4µM[single pt active]
CCCCN(C)C(=O)C(Cc1ccccc1)NS(=O)(=O)c1ccc2c(c1)CCC(=O)N2 (stereo not drawn)	-	-	-	3.98µM[single pt active]
CN(C)CCCN1C(=O)CSC1c1ccccc1 (stereo not drawn)	-	-	-	3.16µM[single pt active]
CN1CCC(=C2c3ccccc3C=Cc3ccccc32)CC1	-	-	7.94µM	-
COc1ccc(NC(=O)Cn2nc(C(F)(F)F)c3c2CCCC3)c(OC)c1	-	-	12.6µM	-
CN(C)c1oc(-c2ccccc2F)nc1C#N	-	-	-	4µM[single pt active]
COc1ccc(CNC(=O)Cc2nn(C)c(=O)c3ccccc23)cc1	-	-	-	-
